# Hit rate of the full screen: of about 48,000 compounds, about 13,000 (27%) showed an effect of 50% or more. Some of the results follow.
# System: Wolbachia pipientis
# Assay: Anti-Wolbachia Cell-Based Screen
# Assay type: functional
# Design: scale not given: in the data most compounds retested in dose-response had high values
# Details: 5 µM
row,Structure (SMILES),Percent Effect [%]
1,NC(=O)c1ccc(CNC(=O)NCc2cc[nH]n2)cc1,0.637
2,COC1CN(C(=O)Cc2cccs2)CCC(=O)N(C)c2ccccc21 (stereo not drawn),113.3
3,O=C(NCC1CC1)C1CN(C(=O)c2ccncc2)CC12CCOCC2 (stereo not drawn),-0.9426
4,Cc1ccc(CN2CCOCS2(=O)=O)cc1F,130.8
5,CCC1c2cccn2CCN1C(=O)c1ccc2nonc2c1 (stereo not drawn),-3.198
6,CCNC(=O)NC1CCCN(c2ccc(C)cc2)C1=O (stereo not drawn),-8.82
7,Cc1cncc(C(=O)N2CCC3(CCCN(c4nncs4)C3)C2)c1.O=C(O)C(F)(F)F (stereo not drawn),-14.05
8,CC(C)CC(NC(=O)c1cc(-c2cccn2C)n[nH]1)c1ncnn1C (stereo not drawn),13.42
9,c1cc(CCNc2ncnc3c2CCN(Cc2ccoc2)CC3)ccn1,-12.64
10,Cn1cc(N2C[C@@H]3CN(CC4CCOCC4)C[C@@H]3C2=O)cn1.O=C(O)C(F)(F)F,-5.316
11,O=C(Nc1cccc(N2CCN(CC3CC3)CC2)c1)C1CCOC1 (stereo not drawn),-7.118
12,O=C(CC1CCCCC1)NC1CCCCNC1=O (stereo not drawn),129.3
13,Cc1ccc(-n2nnc(C(=O)NCC(F)(F)F)c2C2CC2)cc1,125.2
14,CCN1CCO[C@@H]2CN(C(=O)c3cocn3)C[C@@H]2C1.O=C(O)C(F)(F)F,-9.016
15,CCc1oc(C(=O)OC)cc1Cn1cccc(C(F)(F)F)c1=O,2.78
16,CC(NC(=O)NCCCn1cncn1)c1ccccc1Cl (stereo not drawn),-1.417
17,CCOc1cc(Cl)c(CN2CCC3(CCCNC3=O)C2)cc1OC (stereo not drawn),104.3
18,COc1cccc2c1OCC(CNC(=O)COCC(F)(F)C(F)F)C2 (stereo not drawn),-0.4399
19,CN(Cc1ccoc1)C(=O)CN1C(=O)OC(C)(C)C1=O,-7.956
20,CCn1nnc2c1C(COC)CN(Cc1ccsc1)C2.O=C(O)C(F)(F)F (stereo not drawn),-6.299
21,CC(C)NC(=O)c1nc2c(s1)CCCN2C(C)C,3.81
22,Cc1noc(CNC(=O)NCCOc2ccc(Cl)cc2)n1,-1.273
23,COC1CN(C(=O)Nc2ccccc2)CCC(=O)N(C)c2ccccc21 (stereo not drawn),93.19

row,Structure (SMILES),Percent Effect [%]
1,COc1cc(N2CCC3(CCCN3Cc3cnn(C)c3)CC2)ncn1.O=C(O)C(F)(F)F,0.3231
2,O=C1[C@@H]2CCN(Cc3ccc(F)cc3)C[C@@H]2OCCN1c1cccnc1,-21
3,Cc1nc2c(c(=O)n1C)CCN(C(=O)CCc1ccccn1)CC2,-4.884
4,CC(C)C(=O)N1CCC(C)(c2cc(O)[nH]n2)CC1,136.2
5,CC(=O)Nc1ncc(S(=O)(=O)N2CCCC(C)C2)s1 (stereo not drawn),-1.419
6,O=C1OCCN1Cc1ccc(C(F)(F)F)cc1F,-29.22
7,CS(=O)(=O)N1CCC2(CCCN(c3ncc(F)cn3)C2)C1 (stereo not drawn),6.577
8,Cc1ccc(Oc2ncccc2CNC2CCOCC2)cn1,-4.901
9,COCC(=O)N1CCC(Oc2cccc(C)c2)CC1,14.96
10,O=C(NCCCO)Nc1cccc(Cl)c1F,-20.85
11,CC(CCc1cccn1C)NC(=O)Nc1cccn(C)c1=O (stereo not drawn),-4.481
12,COc1ccnc(CN2CCC=C(C(C)NC(C)=O)C2)c1OC (stereo not drawn),-37.4
13,O=C(Nc1ccccc1)N1CCc2nc(C(=O)N3CCCC3)sc2CC1,124.8
14,O=C(NCc1cc[nH]n1)N1CCN(c2ccccc2Cl)CC1,14.41
15,Cc1cc(-c2ccccc2C(=O)O)nc(C2CCCCN2C)n1 (stereo not drawn),97.78
16,CC(C)(C)c1ncc(C(=O)NC(C(N)=O)c2ccccc2)s1 (stereo not drawn),80.78
17,Cc1cc(C)cc(OCCNC(=O)C(C)Sc2nncn2C)c1 (stereo not drawn),-3.054
18,CC(O)CN1CCC(CN(C)Cc2cccc(C#N)c2)CC1 (stereo not drawn),-3.336
19,O=C(c1ccoc1)N1CCc2c(COCc3ccncc3)cncc2C1,-1.129
20,CCOC(C)c1nc(CN2CCN(c3ncc(C)cn3)CC2)cs1 (stereo not drawn),0.6685
21,CS(=O)(=O)NCCN1CCOC2(CCc3ccccc32)C1 (stereo not drawn),9.722
22,c1coc(-c2nc(CNC3CCC4(CCNCC4)CC3)no2)c1,99.09
23,COCCN1C(=O)CC[C@@H]2[C@H]1CCN2S(=O)(=O)c1cccs1,103.5

row,Structure (SMILES),Percent Effect [%]
1,CCc1sc(C(=O)Nc2cnn(CCN(C)C)c2)cc1C,11.53
2,NC(=O)C1(CCCc2ccccn2)CCCN(CCO)C1 (stereo not drawn),112.7
3,Cc1nc(Cn2c3c(ccc2=O)CCN(CC2CC2)CC3)cs1.O=C(O)C(F)(F)F.O=C(O)C(F)(F)F,7.996
4,O=C(NCCCNc1ccccc1)c1scnc1Cl,2.651
5,COc1c(C2CCCN2Cc2nc(-c3ccco3)no2)c(C)nn1C (stereo not drawn),131.1
6,CN(C)c1cccc(C(=O)N2CCn3c(nnc3-c3ccccc3)C2)c1,0.7654
7,COc1ncccc1CNC(=O)N(Cc1ccccc1F)C1CC1,-13.4
8,Cc1cc(C(=O)N2CCC3(CC2)COCCN(c2cccnc2)C3)[nH]n1.O=C(O)C(F)(F)F,-3.174
9,COc1cccc(COCC(=O)N2CCCC(c3cc(C)[nH]n3)C2)c1 (stereo not drawn),9.679
10,Cl.Cn1nc(C2CCN(C(=O)CCN3CCOCC3)CC2)c2cccnc21,110.8
11,CS(=O)(=O)CCNCc1ccc(OCc2ccccn2)cc1,-3.882
12,NC(=O)CC1CCN(C(=O)c2csc(-c3ccccc3F)n2)CC1,-1.67
13,CC(C)c1cc(NC(=O)CN2CCc3nn(C)c(=O)cc3C2)on1,-16.14
14,CC(C)(C)NC(=O)[C@@H]1Cc2ccccc2CN1Cc1cccs1,16.75
15,Cn1ncc2c(=O)[nH]c(N3CCN(C(=O)c4ccsc4)CC3)nc21,8.888
16,CCN(Cc1noc(CC(C)C)n1)Cc1cccc(F)c1O,21.71
17,O=C(C1CCOC1)N1CCC2(CC1)Cc1ccccc1CNC2=O (stereo not drawn),-36.36
18,O=C1CCCN1Cc1nnn2c1CN(c1ncccn1)CCC2,-7.828
19,COCCN(CCOC)C(=O)c1ccn(-c2ccc3ccccn23)n1,3.271
20,NC(=O)CCCNC(=O)c1cc(Br)c2c(c1)OCCO2,-9.821
21,O=C(c1ncccn1)N1C[C@@H]2COC[C@]2(COc2cccnc2)C1,108.1
22,O=C(c1cccn1Cc1cccs1)N1CCN2CCCCC2C1 (stereo not drawn),106.1
